Source: PubChem BioAssay (National Center for Advancing Translational Sciences (NCATS))
This is a sample that favours compounds with a hit; in the whole collection about 12% have one here.
G9a block: qHTS Assay for Inhibitors of Histone Lysine Methyltransferase G9a. G9a H3K9 monomethylation, AlphaScreen, 2 h. AID 504332, 2011. Histone-lysine N-methyltransferase EHMT2 (Homo sapiens), Q96KQ7. Potency, µM (series often up to 102 µM), for inactives: at the highest dose activity, negative = inhibition, hits mostly inhibitors. 350,000 tested, 8.8% active; also: % is scaled to controls: 0 for no effect and ±100 for the full control effect; nearly all actives have a fitted effect of over 75% in size
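Signal arises when biotinylated H3K9 peptide, once monomethylated, bridges streptavidin donor and antibody-captured acceptor beads. Enzyme at 20 nM was preincubated 15 min with test compounds; peptide 500 nM and SAM 20 uM then reacted for 2 h.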
PLK1 PBD inh: qHTS for Inhibitors of PLK1-PDB (polo-like kinase 1 - polo-box domain): Primary Screen; Serine/threonine-protein kinase PLK1 (Homo sapiens), P53350; Plk1 PBD binding of FITC phosphopeptide, fluorescence polarization; Potency, µM, without a hit: max response, negative = inhibition, usual class: inhibitors; 360,000 tested, 2.8% active; also: series mostly up to about 57 µM; % is scaled to controls: 0 for no effect and ±100 for the full control effect; nearly all actives have a fitted effect of over 65% in size
JMJD2A Tudor: qHTS Assay for Inhibitors of JMJD2A-Tudor Domain | Potency, µM (doses to about 114 µM), for the others: at the top dose activity change, negative = inhibition, usual class: inhibitors | 390,000 tested, 4.4% active | AlphaScreen JMJD2A-Tudor / H3K4me3 peptide binding; also: % is scaled to controls: 0 for no effect and ±100 for the full control effect; nearly all actives have a fitted effect of over 50% in size
Sfp inh: qHTS Assay for Inhibitors of Bacillus subtilis Sfp phosphopantetheinyl transferase (PPTase) | Biochemical Sfp PPTase activity, qHTS | 4'-phosphopantetheinyl transferase ffp (Bacillus subtilis), Q9F4F7 | 310,000 tested, 3.5% active | Potency, µM, for inactives: largest response in the series, negative = inhibition, actives largely listed as inhibitors;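 also: the enzyme is Sfp with the accession as filed and its product quenches rhodamine fluorescence; 0% = enzyme reaction without inhibitor and -100% = no enzyme wells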
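Sfp 15 nM + cpd, 15 min RT; start w/ rhodamine-CoA 5 uM, BHQ-2-YbbR 12.5 uM (final); 50 mM Hepes pH 7.6, 10 mM MgCl2, 0.01% NP-40, 0.01% BSA; read 525/598 nm at 0 and 30 min.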
HP1b binding inh: HTS for Inhibitors of HP1-beta Chromodomain Interactions with Methylated Histone Tails | AlphaScreen HP1-beta / biotin-H3K9me3 peptide binding | Potency, µM (titrated, usually from 114 µM), for inactives: at the top dose activity change, negative = inhibition, usual class: inhibitors | 390,000 tested, 0.56% active; also: nearly all actives have a fitted effect of over 70% in size
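Compound inhibition of the preformed complex between 50 nM HP1-beta and 50 nM biotinylated H3K9me3 peptide was read by AlphaScreen. Buffer was PBS pH 7.4 with 0.01% Tween-20. Incubations ran 30 min at room temperature, with 10 ug/mL donor/acceptor beads.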
BAZ2B block: qHTS Assay for Inhibitors of BAZ2B; Potency, µM (series often up to 114 µM), without a hit: top-dose activity change, negative = inhibition, usual class: inhibitors; AlphaScreen BAZ2B-H3K14Ac peptide displacement; Bromodomain adjacent to zinc finger domain protein 2B (Homo sapiens), Q9UIF8; 360,000 tested, 4.4% active; also: % is scaled to controls: 0 for no effect and ±100 for the full control effect; nearly all actives have a fitted effect of over 60% in size
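BAZ2B (50 nM) with biotin-H3(5-23)K14Ac peptide (50 nM) in PBS pH 7.4, 0.01% Tween-20, preformed 30 min, then compound 30 min at room temperature; top concentration 110uM. AlphaScreen streptavidin donor/nickel chelate acceptor beads (10 ug/mL final), 20 min dark, signal read.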
* hit, by the source's call; ? = inconclusive; · = no result given; ! = not confirmed by another sample; [ ] = dose if it differs, or a comment. Calls follow the shape of the dose curve; as a rule, active = well fitted curve in the direction sought with a large enough effect; inconclusive = small, poorly fitted or top-dose-only effect, or another doubt; inactive = no such curve, though single readings can be large; an effect the other way counts as inactive or inconclusive. Potency is read from the fitted curve at half-maximal effect.

SMILES | G9a block | PLK1 PBD inh | JMJD2A Tudor | Sfp inh | HP1b binding inh | BAZ2B block
COC(=O)c1ccc(/C=C/C(=O)c2ccc(OC)cc2)cc1 | -8.5% | -11.5% | 100µM* | 4.0% | 3.4% | 11.3%
COc1ccc(/C=C(/C#N)C(=O)Nc2cccc(C)c2C)cc1C(=O)O | -3.2%[12.7 µM] | -0.3% | -0.8% | 15.8% | 9.7% | 4.1%
Cc1cc(C)n2nc(C(=O)Nc3nccs3)nc2n1 | -9.3% | -4.5% | 11.2µM* | -7.0% | 27.3% | 3.7%
CC1CN(S(=O)(=O)c2cccc(C(=O)NCc3ccco3)c2)CC(C)O1 (centres undefined) | 12.2%[2.33 µM] | -4.5% | -17.6% | · | 26.8% | -0.1%
COc1ccc([N+](=O)[O-])cc1NS(=O)(=O)c1ccccc1 | 0.794µM* | ? | -15.2% | 8.8% | 10.8% | -0.3%
COc1ccc(N=C(C)C2=C(O)COC2=O)cc1 | 6.31µM* | -4.5% | -14.3% | 7.0% | 35.2% | -18.9%
CC(C)(C)c1ccc(S(=O)(=O)/C=C/C#N)cc1 | 0.947µM* | · | · | · | · | ·
Cc1noc(C)c1C(=O)OCC(=O)Nc1ccccc1SCC#N | -9.7%[12.7 µM] | 1.9% | -3.4% | · | 72.5% | -5.3%
CC(C(=O)Nc1sc2c(c1C#N)CCCCC2)N1C(=O)c2ccccc2C1=O (centres undefined) | 3.16µM* | -2.6% | -32.8% | ? | 1.4% | ?
COc1ccc(S(=O)(=O)N(CC(=O)NC2CC3CCC2C3)c2ccccc2OC)cc1 (centres undefined) | -6.4% | 26.7µM* | ? | 10.3% | -5.7% | -0.2%
O=C1c2ccccc2C(=O)c2c(NCc3cccnc3)cccc21 | ? | -8.9% | ? | -5.8% | ? | 15.1%[57.1 µM]
CC(C)C[C@@H](NC(=O)C1CCC(CNC(=O)[C@@H]2CCCN2C(=O)OC(C)(C)C)CC1)C(=O)O (some centres undefined) | -5.8% | -12.5% | -4.5% | 9.1% | 12.0% | 9.4%
O=C(CCC(=O)c1ccccc1)Nc1cccnc1 | ? | -4.5% | 10.7% | 24.0% | 24.4% | 2.3%
CN(C(=O)CSc1nc2ccccc2n1C)C1CCS(=O)(=O)C1 (centres undefined) | 5.4%[12.7 µM] | -2.4% | 4.4% | · | 45.5% | 0.0%
Cc1cc(C)c2c(c1)C1C=CCC1C(C(=O)O)N2 (centres undefined) | · | · | 20µM* | · | 20µM* | ·
Cc1ccc(S(=O)(=O)N2CCC(C(=O)Nc3ccc(N4CCOCC4)cc3)CC2)cc1C | 15.8µM* | 0.6% | -4.8% | · | 26.1% | -1.6%
CCCCn1nc(C(=O)Nc2cc(C(F)(F)F)ccc2N2CCOCC2)ccc1=O | -2.8%[12.7 µM] | 0.3% | -10.8% | · | 33.6% | -4.8%
Cc1cccc(C)c1NC1=C(Cl)C(=O)OC1OC(=O)c1ccccc1 (centres undefined) | -6.3% | -29.5% | -12.8%[57.1 µM] | ? | 56.0% | ·
Cc1cc(OCC(=O)NCCO)cc(C)c1Cl | -7.3%[59 µM] | -5.5% | 89.1µM* | -11.4% | 14.8% | 7.6%
CC(=O)c1cccc(N=Nc2c(-c3ccccc3)[nH]n(-c3ccccc3)c2=O)c1 | · | 23.8µM* | ? | ? | 14.1µM* | 5.01µM*
Cc1cccnc1NC(=O)c1ccc2c(c1)OCCO2 | 0.0% | -3.3% | -9.0% | · | 24.3% | 13.2%
C=CCn1c(-c2cccnc2)n[nH]c1=S | 44.7µM* | 0.7% | 20µM* | 11.8% | 43.9% | -28.3%
NC(=O)[C@@H]1CCOc2c(I)cc([N+](=O)[O-])cc2C(=O)N[C@@H](CO)C(=O)NCC(=O)N1 | 44.7µM* | -17.8% | -17.3% | 8.6% | 40.0% | -7.6%
COCCCn1cnc2c(c1=O)c1nc3ccccc3nc1n2-c1ccc(C)cc1 | 11.4% | -0.2% | -9.3% | 9.2% | 14.9% | 11.8%
COc1ccc(NC(=O)n2ncc3cc(Cl)ccc32)cc1OC | -28.1% | 6.8% | 4.3% | -3.0% | 16.4% | -32.4%
SMILES | G9a block | PLK1 PBD inh | JMJD2A Tudor | Sfp inh | HP1b binding inh | BAZ2B block
C#CCOCCOCCOCCNc1nc(N2CCN(C(=O)[C@H](Cc3ccc(O)cc3)n3cc([C@@H](N)C(C)CC)nn3)CC2)nc(N2CCN(C(=O)[C@H](CCCCN)n3cc([C@@H](N)CO)nn3)CC2)n1 (some centres undefined) | -5.1%[12.7 µM] | -5.1% | 39.8µM* | 8.7% | 40.4% | 50.1µM*
CC(=O)Nc1ccc(NC(=O)CSc2n[nH]c(-c3cccs3)n2)cc1 | -26.5% | -9.1% | ? | · | 6.2% | 2.3%
CCN(CC)c1ccc(C(=O)N2CCC(c3ccncc3)CC2)cc1 | ? | · | -23.0% | · | 20.1% | ?
Cc1cccc(N=C2NC(=O)/C(=C/c3cccs3)S2)c1 | 1.6%[59 µM] | -19.4% | -29.6% | 1.0% | -1.8% | -4.5%
CC(C)NC(=O)c1ccccc1NC(=O)C(C)Oc1ccccc1 (centres undefined) | 13.0% | -5.0% | -3.8% | 21.7% | 14.5% | -18.0%
COc1ccc(C)cc1NC(=O)CN1CCN(S(=O)(=O)c2ccc3ccccc3c2)CC1 | -40.5%[2.33 µM] | -4.4% | -16.7% | · | 31.7% | -3.4%
COc1cc(/C=N/N2C(=O)CSC2=S)cc(Br)c1O | 44.7µM* | ? | 44.7µM* | -5.9% | ? | 39.8µM*
Oc1ccc(/C=N/n2c(COc3ccccc3)n[nH]c2=S)cc1O | 10µM* | 21.2µM* | 3.16µM* | 56.2µM* | ? | ?
COc1ccc(Cl)cc1C(=O)CSc1nc(N)cc(N)n1 | 50.1µM* | ? | ? | -21.3% | 23.8% | 4.8%
Cc1nnc(NC(=O)C2CCN(S(=O)(=O)c3ccc(F)c(F)c3)CC2)o1 | · | -5.3% | 50.1µM* | · | 28.6% | ·
C/C(=N\Nc1nccnc1Cl)c1ccc(O)cc1 | 35.1% | 1.4% | -14.3% | ? | 15.2% | 3.1%
CN(C)CCN(Cc1cc2cc3c(cc2[nH]c1=O)OCO3)C(=S)NCc1ccco1 | · | 4.7% | 8.6% | 6.2% | 57.3% | -2.5%
COC(=O)c1c(NC(=O)Cc2ccccc2)sc2c1C(C(=O)OC)CC2 (centres undefined) | 39.8µM* | 16.8µM* | -13.1% | 79.4µM* | -8.4% | ?
C=CCSC1=N/C(=C\c2sccc2C)C(=O)S1 | · | -5.8% | -16.3% | -55.0% | 6.2% | -6.3%
CCC1CN(C(=O)N2CCC(C(=O)Nc3ccccc3OC)CC2)c2ccccc2O1 (centres undefined) | 17.6% | 26.7µM* | ? | 17.2% | -1.9% | -27.5%
Cc1ccc(S(=O)(=O)N2CCC(C(=O)NCCC3=CCCCC3)CC2)c(C)c1 | -3.9%[0.501 µM] | -15.9% | -7.5% | · | 41.0% | 0.0%
CCCN1C(=O)c2[nH]nc(-c3ccccc3O)c2C1c1ccc(OCc2ccccc2)c(OCC)c1 (centres undefined) | 17.7%[59 µM] | · | -3.5% | · | 63.1% | -13.8%
